Results on 7 compounds are retold here after PubChem BioAssay (NCI).

Some test systems named below: DU-145 prostate; K-562 leukemia; MALME-3M melanoma; MDA-MB-231 breast; RXF 393 renal; SF-268 CNS; SF-295 CNS; SF-539 CNS; UACC-257 melanoma; M14 melanoma; HCT-15 colon; HT29 colon; SNB-75 CNS; SNB-19 CNS; U251 CNS; PC-3 prostate; SK-MEL-5 melanoma; UACC-62 melanoma; LOX IMVI melanoma; SK-MEL-28 melanoma.
What all share (experiment): NCI-60 one-dose screen, 48 h (100 = growth as untreated, 0 = no growth, -100 = all killed)
Holding throughout (conditions): 10 µM unless noted

SMILES strings stand for the structures. The panel holds about 83,000 compounds, 20% with a hit somewhere; the sample as a whole holds those more often.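 Growth was measured after 48 h exposure to one concentration of compound in 96-well plates. Values under 10 count as active.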 Unmarked numbers belong to inactive results. Active and inactive are the calls of the source.

On to `CCOc1ccccc1[C@H]1C(C(=O)c2ccc(Cl)cc2)C2(N[C@@H]1c1ccccc1)C(=O)Nc1ccc(Cl)cc12` (stereo not given in full), for which the growth in the assay with DU-145 prostate is 45.2%; in the assay with K-562 leukemia it was 6.17% (active); with MALME-3M melanoma, 45.7%; in the assay on MDA-MB-231 breast, 28.8%; in the assay with RXF 393 renal it was 2.56% (active); with SF-268 CNS, 46.6%. The growth is 11.1% with SF-295 CNS; 37.2% in the assay with SF-539 CNS; 69.5% in the assay with UACC-257 melanoma; 22.5% in the assay with M14 melanoma; 20.3% with HCT-15 colon; 10.7% in the assay on HT29 colon. The growth was 30.7% in the assay with SNB-75 CNS; 37.7% with SNB-19 CNS; 36.3% with U251 CNS; 9.44% (active) with PC-3 prostate; 6.43% (active) in the assay on SK-MEL-5 melanoma; 17.5% in the assay with UACC-62 melanoma. In addition, the growth in the assay on LOX IMVI melanoma is 13.2%; with SK-MEL-28 melanoma, 41.2%.
Regarding `CN(C)c1nc(NCCNS(=O)(=O)c2ccc(C(=O)/C=C/c3ccc(C(F)(F)F)cc3)cc2)nc(N2CCOCC2)n1`, the growth in the assay with DU-145 prostate was 3.39% (active); in the assay with K-562 leukemia it was -13.6% (active); in the assay on MALME-3M melanoma, 56.5%; with MDA-MB-231 breast, -59.1% (active); in the assay with RXF 393 renal it was -76.6% (active); in the assay on SF-268 CNS it was 50.5%. Further, the growth in the assay with SF-295 CNS is 7.03% (active); with SF-539 CNS, -95.4% (active); with UACC-257 melanoma, 37.9%; with M14 melanoma it was -87.5% (active); in the assay with HCT-15 colon, -78.2% (active); in the assay with HT29 colon it was -73% (active). For the same compound, the growth in the assay on SNB-75 CNS was 59.5%; in the assay on SNB-19 CNS, 57.8%; in the assay on U251 CNS, -85.5% (active); in the assay with PC-3 prostate, -60.1% (active); with SK-MEL-5 melanoma, -42.8% (active); in the assay on UACC-62 melanoma, 48.2%. Besides, the growth in the assay with LOX IMVI melanoma is -99.2% (active); in the assay with SK-MEL-28 melanoma it was -9.43% (active).
`C[C@@H]1CN(c2ccc3ncc(C#Cc4cncc(C(=O)Nc5ccc(CN6CCN(C)CC6)c(C(F)(F)F)c5)c4)n3n2)C[C@@H](C)O1`: the growth in the assay with DU-145 prostate is -85.7% (active); in the assay with K-562 leukemia it was -28.1% (active); in the assay with MALME-3M melanoma, -97.5% (active); with MDA-MB-231 breast, -93.1% (active); in the assay with RXF 393 renal it was -96.1% (active); in the assay on SF-268 CNS, -56.2% (active). Also, the growth was -100% (active) in the assay on SF-295 CNS; -100% (active) with SF-539 CNS; -86.6% (active) in the assay on UACC-257 melanoma; -94% (active) with M14 melanoma; -91% (active) in the assay on HCT-15 colon; -60.5% (active) in the assay on HT29 colon. Moreover, the growth with SNB-75 CNS is -95.9% (active); in the assay with SNB-19 CNS, -99.8% (active); in the assay with U251 CNS it was -68.8% (active); in the assay with PC-3 prostate, -54.9% (active); in the assay on SK-MEL-5 melanoma, -99.6% (active); in the assay with UACC-62 melanoma it was -65.6% (active). For the same compound, the growth with LOX IMVI melanoma is -96.8% (active); in the assay on SK-MEL-28 melanoma, -58.4% (active).
With `COc1cc(CNC(=O)C[C@H](C)CCC=C(C)C)ccc1OCc1cn(-c2ccc(Cl)c(Cl)c2)nn1`, the growth is 76.8% in the assay with DU-145 prostate; 51.9% in the assay with K-562 leukemia; 77.4% in the assay on MALME-3M melanoma; 75.7% in the assay with MDA-MB-231 breast; 74.8% in the assay with RXF 393 renal; 58.4% in the assay with SF-268 CNS. Also, the growth in the assay on SF-295 CNS was 80.5%; with SF-539 CNS, 5.3% (active); in the assay with UACC-257 melanoma it was 91%; with M14 melanoma, 89%; in the assay on HCT-15 colon it was 29.4%; in the assay on HT29 colon, 78.3%. Also, the growth with SNB-75 CNS was 47.2%; in the assay with SNB-19 CNS it was 81.3%; in the assay on U251 CNS it was 48.2%; in the assay on PC-3 prostate, 65.9%; in the assay with SK-MEL-5 melanoma, 71.9%; in the assay with UACC-62 melanoma it was 69.3%. Also, the figures for the growth in the assay on LOX IMVI melanoma and with SK-MEL-28 melanoma were 50.6% and 89.3%, respectively.
`CN(C)CCCc1ccc(Nc2cnn(C)c(=O)c2Cl)cc1`: the growth is 116% in the assay on DU-145 prostate; 89.8% with K-562 leukemia; 88.8% in the assay with MALME-3M melanoma; 108% with MDA-MB-231 breast; 90.2% in the assay on RXF 393 renal; 113% in the assay on SF-268 CNS. The growth in the assay with SF-295 CNS was 89.2%; in the assay with SF-539 CNS, 94%; in the assay with UACC-257 melanoma, 98.5%; in the assay with M14 melanoma it was 100%; in the assay on HCT-15 colon, 96.6%; in the assay with HT29 colon it was 105%. Also, the growth with SNB-75 CNS is 74.2%; in the assay on SNB-19 CNS, 103%; in the assay with U251 CNS it was 105%; in the assay on PC-3 prostate, 91%; in the assay with SK-MEL-5 melanoma, 93.2%; with UACC-62 melanoma it was 98.9%. For the same compound, the growth was 101% in the assay with LOX IMVI melanoma and 111% in the assay with SK-MEL-28 melanoma.
For `COc1ccc(-c2nnc3c(/C=C/c4ccc(Br)cc4)nc4ccccc4n23)cc1`, the growth in the assay on DU-145 prostate was 53.6%; in the assay with K-562 leukemia, 10.6%; with MALME-3M melanoma, -39.4% (active); in the assay on MDA-MB-231 breast, 81.9%; in the assay with RXF 393 renal, -2.19% (active); with SF-268 CNS, 87.4%. For the same compound, the growth with SF-295 CNS was 87.4%; in the assay with SF-539 CNS, 23.8%; with UACC-257 melanoma, 70.9%; in the assay on M14 melanoma it was -19.8% (active); in the assay on HCT-15 colon, -60.7% (active); in the assay with HT29 colon, -34.1% (active). Also, the growth in the assay on SNB-75 CNS is 83.4%; with SNB-19 CNS it was 86.3%; in the assay with U251 CNS, 68.4%; in the assay on PC-3 prostate, 86.4%; with SK-MEL-5 melanoma, 49.4%; in the assay on UACC-62 melanoma, 40.8%. Further, the growth in the assay with LOX IMVI melanoma was -87.9% (active); in the assay on SK-MEL-28 melanoma, 72.4%.
On to `O=CNc1ccc(-n2cnc3cc(-c4ccc(O)cc4)ccc32)cc1`, for which the growth in the assay with DU-145 prostate was 86.7%; with K-562 leukemia, 64.7%; with MALME-3M melanoma it was 65.9%; in the assay on MDA-MB-231 breast, 108%; in the assay on RXF 393 renal, 86.5%; with SF-268 CNS, 84.6%. Further, the growth with SF-295 CNS was 103%; in the assay on SF-539 CNS, 60.5%; in the assay on UACC-257 melanoma, 98.8%; with M14 melanoma, 91.5%; with HCT-15 colon, 74%; with HT29 colon, 111%. Besides, the growth with SNB-75 CNS was 59.3%; with SNB-19 CNS, 88.5%; with U251 CNS it was 84.6%; with PC-3 prostate, 88.1%; in the assay with SK-MEL-5 melanoma, 79.4%; with UACC-62 melanoma, 99.2%. Moreover, the values for the growth in the assay with LOX IMVI melanoma and in the assay on SK-MEL-28 melanoma were 93.7% and 92.9%, respectively.
